Measured values taken from PubChem BioAssay AID720519 (National Center for Advancing Translational Sciences (NCATS), 2013).
Inconclusive results are not listed. The source made the active and inactive calls. Calls follow the shape of the dose curve; as a rule, active = well fitted activation curve with a large enough effect; inconclusive = small, poorly fitted or top-dose-only effect; inactive = flat fitted curve, though single readings scatter.

Assay: qHTS for Inhibitors of Cell Surface uPA Generation: Confirmatory Assay for Cherry-picked Compounds
Settings: cell surface uPA activity generation, qHTS confirmation; series mostly up to 115 µM
Method in brief: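 RAW 264.7 cells at 4000/well, incubated overnight, then treated with compounds. After 24 h at 37 C, viability was read by ATPlite luminescence. An increase in signal indicates blocked uPA-dependent LF entry.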

Potency, inactive:
O=C(Nc1ccc(N2CCOCC2)cc1)c1ccc(Cl)c(S(=O)(=O)N2CCCC2)c1, CCOc1ccc(N(CC(=O)Nc2ccc(CC)cc2)S(=O)(=O)c2c(C)[nH]c(=O)[nH]c2=O)cc1, CCCCNc1c(-c2ccc(-c3cccc(Cl)c3)cc2)nc2ccccn12, COc1ccc(C(=O)CC2(C(=O)O)CCCCC2)cc1, CCC(=O)N(Cc1cc2ccc(C)cc2[nH]c1=O)c1ccccc1OC, CCCCCCCCCOC(=O)C1N2C(=O)[C@@H](NC(=O)COc3ccccc3)[C@H]2SC1(C)C (some centres not stated), CC(=O)c1cnc2nc(SCc3cccc(C)c3)nn2c1C, O=C(N/C(=C\c1cccc([N+](=O)[O-])c1)C(=O)N1CCOCC1)c1ccc([N+](=O)[O-])cc1, Cc1ccc(C(=O)COc2cc(O)c3c(=O)cc(-c4ccccc4)oc3c2)cc1, CN(CC(=O)NCc1ccco1)CC(=O)Nc1c(Cl)cccc1Cl, COc1ccc(CC(=O)NNS(=O)(=O)c2ccccc2[N+](=O)[O-])cc1OC, NC(=O)c1ccc(NC(=O)CN2CCN(S(=O)(=O)c3ccc4ccccc4c3)CC2)cc1, O=C(CCc1ccccc1)NNC(=O)c1cccc(F)c1, CC(=O)c1c(C)n(-c2ccccc2Br)c2ccc(O)cc12, Cc1nc2ccc(Br)cn2c1C(=O)N/N=C\c1ccccc1Cl, CCNC(=S)NNC(=O)C(c1ccccc1)c1ccccc1, COc1ccc(/C(C)=N/N2CCOCC2)c(O)c1
